Screens deposited in PubChem BioAssay by National Center for Advancing Translational Sciences (NCATS).
The list is not random: actives were taken first. Their share in the collection is about 3%.
ClpP mod: qHTS Assay for Activators of ClpP. AID 651965, 2013. Potency, µM (top dose mostly 57.5 µM), for inactives: top-dose activity change, negative = active. actives 1.9% (n = 340,000). ATP-dependent Clp protease proteolytic subunit (Bacillus subtilis (strain 168)), P80244. purified B. subtilis ClpP, FRET peptide cleavage, 20 min; active = well fitted falling curve with a large enough effect; inconclusive = small, poorly fitted or top-dose-only effect; inactive = no such curve, though single readings can be large or run the other way; note: potency is the fitted concentration of half-maximal effect; the source files actives as falling curves though it sought activators and does not explain the sign; nearly all actives have a fitted effect of over 65% in size
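FRET quenching reversal measured ClpP activation: 10 microg/mL B. subtilis ClpP at pH 8 with the FRET-FV decapeptide, read at 430 nm after 320 nm excitation. The 20-min minus 0-min signal was scaled between DMSO/no-enzyme wells and ADEP (5.8 microM final).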
KCNH2 3.1 block: KCNH2 3.1 (human) potassium channel inhibition; U2OS KCNH2 3.1, thallium flux FluxOr; active compounds read low; activity change, % (tested at about 1.8 µM); actives 0.95% (n = 340,000); AID 720553;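 active = maximum activity change below -70%; inconclusive = maximum activity change from -70% to -50%; inactive = maximum activity change above -50%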;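 note: thallium influx rate constant from kinetic fluorescence after stimulation buffer; % is set by controls: 0 for no effect and ±100 for the full control effect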
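U2OS cells transduced with KCNH2 3.1 mutant virus (1.77 x 10^8 /mL, 4 h), plated overnight at 37 C, loaded 45 min with FluxOr dye plus Red40 quencher. Thallium flux rate constant from kinetic reads after stimulation buffer, normalised to controls.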
ALOX12 inh: inhibitors of human 12S-lipoxygenase ALOX12 | purified 12hLO, xylenol orange hydroperoxide absorbance | Potency, µM (titrated, usually from 108 µM), inactives show top-dose activity change, negative = inhibition, usual class: inhibitors | actives 1.1% (n = 580,000); active = well fitted inhibition curve with a large enough effect; inconclusive = small, poorly fitted or top-dose-only effect, or another doubt; inactive = no such curve, though single readings can be large or run the other way; note: potency is the fitted concentration of half-maximal effect; % is set by controls: 0 for no effect and ±100 for the full control effect
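Purified human 12hLO at 150 nM in 25 mM Hepes, 0.01% Triton X-100, pH 7.0, preincubated 15 min at room temperature with compound. Reaction started with 40 uM arachidonic acid, 30 min at room temperature. Hydroperoxide measured by Fe-xylenol orange, 573/405 nm absorbance ratio.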
LDHA block: inhibitors of human lactate dehydrogenase A; AID 1347041; P00338; purified LDHA, NADH/diaphorase-resazurin fluorescence; active compounds read low; activity change, % (values are at about 110 or 230 µM); actives 0.15% (n = 480,000); in the data active = activity change below about -30%; inconclusive = mostly about -25% to -30%;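 note: plate controls were DMSO wells for no effect and wells without enzyme for full effect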
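Enzyme activity of human lactate dehydrogenase 5 (2 nM; 0.06 mM NADH, 0.2 mM pyruvate, 5 min, RT) is measured via a resazurin/diaphorase fluorescence readout of residual NADH.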
Chronic BCR inh: blocks chronic active B-cell receptor signaling; ABC-DLBCL IkBa-CBG/CBR reporter, luminescence ratio, 4 h; Potency, µM (highest dose often 46.1 µM), for inactives: at the highest dose activity change, negative = inhibition, actives largely listed as inhibitors; actives 0.05% (n = 340,000); active = well fitted inhibition curve with a large enough effect in the signal ratio, with a control signal flat, not every such curve was filed as active; inconclusive = small, poorly fitted or top-dose-only effect, or effect the other way, or a change in a side signal; the % refers to the signal ratio;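 note: potency is the fitted concentration of half-maximal effect; plate controls were basal doxycycline-induced cells for no effect and cells given 10 µM MG132 for full effect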
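Doxycycline induced both beetle luciferases in TMD8 lymphoma cells; IKK-driven degradation limits the IkappaBalpha-fused green signal, while red luminescence normalises for cell number and nonspecific effects. Compounds tested up to 46 uM, 4 hrs.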
hERG WT inh: blocks the wildtype human KCNH2 potassium channel. activity change, % at 1.84 µM. Q12809. actives 0.37% (n = 340,000). U2OS, BacMam KCNH2, thallium flux FluxOr; active compounds read low;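 active = maximum activity change below -70%; inconclusive = maximum activity change between -70% and -50%; inactive = maximum activity change above -50%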; note: % is set by controls: 0 for no effect and ±100 for the full control effect
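U2OS cells transduced with wild-type KCNH2 virus are loaded with FluxOr dye for 45 min, and thallium flux is measured in kinetic reads before and after stimulation buffer. Rate constants are normalized to DMSO controls.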
Active calls of the source: *; ? = inconclusive; / = not tested or not shown; ! = repeats disagree; [ ] = dose if it differs, or a comment.

SMILES	ClpP mod	KCNH2 3.1 block	ALOX12 inh	LDHA block	Chronic BCR inh	hERG WT inh
Cc1nc(-c2cn(C3CCCN(C(=O)c4cccc(C#N)c4)C3)nn2)no1 (stereo not given)	/	/	11%	/	/	/
Cc1cc(C)nc(-n2nc(C)c(Oc3ccccc3O)c2C)n1	28µM*	11	6%	-7	-1%	-26
Cc1ccc2nc(N/N=C\c3ccc([N+](=O)[O-])o3)nc(-c3ccccc3)c2c1	1%	-97*	-4%	-1	?	-44
CC(C)c1noc(CCCC(=O)Nc2cccc(OC3CCCC3)c2)n1	/	/	-29%	-12	/	/
COc1ccc(Br)c(C(=O)N2CCN(S(=O)(=O)/C=C/c3ccccc3)CC2)c1	28µM*	-5	-6%	-8	0%	9
Cc1ccc(OCc2nc(C#N)c(NCc3ccccc3Cl)o2)cc1	/	/	?	9	/	/
CCCCCCc1cc2cc(/C(C)=N/O)c(=O)oc2cc1O	/	/	?	11	/	/
CCc1ccc(OCCCCCn2ccnc2)cc1	1%	-4	1.3µM*	-13	7%	-2
COCC(=O)Nc1cc(OC)cc(OC)c1	28µM*	22	16%	7	?	1
COc1cccc(C2CN(c3ccc(F)cc3F)N=C2c2cccs2)c1OC (stereo not given)	4%	-3	?	1	12%	4
COc1cccc(OC)c1C(=O)N1CCN(c2ccccn2)CC1	-29%	-4	-5%	-9	/	-10
CNC(=S)N1CCN(c2c(F)cc3c(=O)c(C(=O)O)cn(C4CC4)c3c2OC)CC1C (stereo not given)	28µM*	-5	?	7	?	-1
Brc1ccc2nc(-c3ccco3)c(Cc3ccccc3)n2c1	-5%	/	14µM*	-1	/	/
Fc1ccc(N2C(=S)SC(=Nc3ccccc3)C2=Nc2ccccc2)cc1	-4%	-10	3%	-9	/	20
CCn1nnnc1SCCS(=O)(=O)c1cc(Cl)ccc1Cl	/	/	?	-8	/	/
Cc1ccc(NS(=O)(=O)c2ccc(-c3cnc(C4CC4)o3)cc2)cc1N(C)C	1%	/	-9%	3	/	/
CCC(c1nnc(SCC(=O)Nc2cc(S(C)(=O)=O)ccc2Cl)n1Cc1ccccc1)N(C)C (stereo not given)	32µM*	-8	12%	0	?	0
Cc1ccc(C(=O)Nc2cccc(CCC(=O)N(C)C)c2)cc1	/	/	0%	6	/	/
Cc1cc(NC2=CC(=O)C(=O)c3ccccc32)no1	-3%	-9	40µM*	36	/	3
O=C(O)c1ccccc1CSc1nc2ccccc2n1Cc1ccccc1C(=O)O	/	-8	?	-32*	3%	-15
Cc1ccc(C(=O)Nc2ccccc2C(=O)O)cc1S(=O)(=O)NC1CCCCC1	0%	-71*	437%	-1	-14%	7
C/C=C/C=C\C(=O)Nc1cccc(C2=NOC3(C2)C[C@H](C(N)=O)N(C(=O)/C=C/C)C3)c1 (stereo not given in full)	-1%	-177*	-1%	-3	-7%	-2
COc1cccc(/C=C/c2nc3ccccc3s2)c1OC(F)F	/	/	12%	4	/	/
COc1ccc(-c2nn3c(-c4ccco4)nnc3s2)cc1OC	-5%	1	0%	-4	-23%	-5
Cc1cc2nc3n(c(=O)c2n1CC(=O)NCc1ccccc1)CCCCC3	/	/	10%	/	/	/
SMILES	ClpP mod	KCNH2 3.1 block	ALOX12 inh	LDHA block	Chronic BCR inh	hERG WT inh
Nc1nnc(SCC(=O)NCCOc2ccccc2)s1	25µM*	-3	8%	-4	3%	-1
O=S(=O)(NCCN1CCOCC1)c1ccc(Cl)c(Cl)c1	-4%	-2	-4%	-5	3%	1
CCc1c(C)c2cc(Cl)c(O)c(CN(C)C)c2oc1=O	-10%	-88*	-22%	-3	?	-7
O=C(CN1CCN(c2ccc(F)cc2)CC1)NCc1ccc(F)cc1	-3%	-8	22%	-2	0%	-6
CC(C)Oc1ccccc1C1Nc2ccccc2C(=O)N1c1ccc2c(c1)OCCO2 (stereo not given)	?	1	11%	2	?	2
CC(C)c1noc(C(C)Nc2ccc(N3CCCC3=O)c(Cl)c2)n1 (stereo not given)	/	/	16%	2	/	/
CC(=O)c1cccc(OCc2coc(-c3cccc(F)c3)n2)c1	/	/	-21%	-1	/	/
COc1ccc2oc(C(=O)OCC(=O)N3CCN(C(C)=O)CC3)c(C)c2c1	25µM*	-9	1%	0	0%	-17
CN(C)C(=O)c1ccc(OC2CCN(C(=O)c3ccco3)CC2)nc1	/	/	49%	/	/	/
Cc1cccc(C)c1NC(=O)CN1CCN(C(=O)CCc2ncc(-c3ccc(F)cc3)o2)CC1	/	/	-12%	-1	/	/
C=CCN(c1ccccc1OC)S(=O)(=O)c1cccc(C(=O)NCc2cccs2)c1	0%	8	-30%	0	?	-15
C=CCNC(=S)Nc1ccc2nsnc2c1	28µM*	9	0%	20	3%	-4
CNC(=O)[C@H]1C[C@H](Oc2cccnc2)CN1S(=O)(=O)c1ccccc1C	/	/	24%	/	/	/
COC(=O)c1ccccc1N(Cc1ccccc1)S(C)(=O)=O	25µM*	-5	0%	-4	1%	-10
Cc1ccc(C)c(N(CC(=O)N/N=C/c2ccc(-c3ccc([N+](=O)[O-])cc3)o2)S(=O)(=O)c2ccccc2)c1	-4%	-37	1%[57.4 µM]	-4	1%	-1
O=C(CN1C(=O)NC2(CCCC2)C1=O)NCCc1ccc(Cl)cc1Cl	0%	-23	-2%	-9	0%	4
CC(=O)c1ccc(SCC(=O)N(C2CCCC2)C2CCCC2)c(F)c1	/	/	-10%	-4	/	/
Cc1ccc(C)n1C1C(=O)N(Cc2ccc(C(F)(F)F)cc2)c2ccc(F)cc21 (stereo not given)	/	/	25µM*	/	/	/
O=C(c1cccnc1)N1CCCC(n2cc(-c3nc(-c4ccccc4)no3)nn2)C1 (stereo not given)	/	/	40µM*	/	/	/
CCOc1cc(N2CCOCC2)c(OCC)cc1NC(C)C(=O)N1CCC(C)CC1 (stereo not given)	2%	-5	35µM*	29	0%	10
COc1ccc(S(=O)(=O)N2CCN(c3ccccc3F)CC2)cc1-c1nc(C(C)C)no1	/	/	7%	10	/	/
c1ccc(CNc2ncncc2-c2ccc3c(c2)OCO3)cc1	/	/	25µM*	/	/	/
O=C(CCc1ncc(-c2c(F)cccc2F)o1)Nc1cccc(F)c1	/	/	1%	2	/	/
COc1ccc(C(=O)C2CCCN(Cc3cc(Cl)ccc3O)C2)c(OC)c1 (stereo not given)	/	-74*	?	-2	?	18
COc1ccccc1-n1cnnc1SCC(=O)NC1CCCC1	0%	6	-3%	-11	-9%	-5
